Assay outcomes (PubChem)
This is a sample that favours compounds with a hit; in the whole collection about 4.3% have one here.
Peg3 promoter: Peg3 promoter activity inhibition. inhibition, % at 20 µM. hit rate 1.7% among 360,000. HeLa PEG-Prom luciferase reporter, luminescence, overnight;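 active = inhibition of at least 50% at 20 µM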
CHOP inh: inhibitors of CHOP induction in ER stress response. CHO-K1 CHOP-promoter luciferase, tunicamycin-induced, 15-18 h. inhibition, % at 10 µM. hit rate 3.8% among 220,000;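 active = compounds that reduced the stress-induced luciferase reporter signal by more than about 70% of percent inhibition, limit read from the data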;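 note: 0% = tunicamycin plus vehicle and 100% = wells without tunicamycin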
HIF-2a block: blocks HIF-2a reporter activity; 786-0 RCC cells HIF-2a reporter, luciferase luminescence, overnight; inhibition, % at 18.8 µM; hit rate 0.72% among 360,000;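 active = inhibition of the luminescence signal of 40% or more relative to plate controls, in a single-dose primary screen at 18.75 µM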
MITF TRPM1 inh: MITF TRPM1 promoter inhibition in SK-MEL-5 cells | SK-MEL-5 TRPM1 promoter luciferase, 24 h | inhibition, % at 12.5 µM | hit rate 0.83% among 330,000 | AID 488899;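 active = mean inhibition across replicates of 60% or more, whatever share of single replicates reaches that level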
CF NFkB block: blocks PAF-induced NF-kB reporter in cystic fibrosis cells. KKLEB NF-kB-GFP reporter, GFP fluorescence overnight. inhibition, % at 5 µM. hit rate 0.86% among 360,000. AID 588850;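 active = at least 50% inhibition at 5 µM, scaled per plate between neutral and stimulator controls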;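 note: PAF is a Pseudomonas aeruginosa culture filtrate used as stimulus; plate controls were PAF-stimulated DMSO wells for no effect and unstimulated DMSO wells for full effect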
KKLEB tox: counter-screen for CF NF-kB inhibitors: cytotoxicity | hit rate 0.36% among 360,000 | activity change (cytotoxicity), % at 5 µM | KKLEB CF airway cells viability, ATPlite luminescence, overnight; hits give low values; cells stimulated with P. aeruginosa culture filtrate | AID 602141;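 active = corrected activity change at or below -50% at 5 µM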
The depositor's hits bear a star; . = no result given.

SMILES	Peg3 promoter	CHOP inh	HIF-2a block	MITF TRPM1 inh	CF NFkB block	KKLEB tox
CC(=O)N(Cc1ccc(F)cc1)c1cccc(C)c1C	10	9	17	0	19	-8
Cc1ccccc1CNC(=O)CCn1nc(C)c2c(C)n(-c3ccccc3)nc2c1=O	14	.	13	0	-6	16
CCOc1ccc(NS(=O)(=O)c2ccc(C(=O)N(C)CC(=O)Nc3cccc(OC)c3)cc2)cc1	7	.	23	12	10	0
COc1ccc(-c2nsc3c(N4CCN(S(=O)(=O)c5ccccc5F)CC4)ncnc23)cc1	-9	7	-6	-6	5	-2
Cc1ccc(NC2=C(N3CCCCC3)C(=O)c3ccccc3C2=O)cc1	3	-27	-154	32	-2	-2
O=C(N/N=C/c1cccc([N+](=O)[O-])c1)c1c[nH]c2ccccc12	-133	-37	-177	0	8	-21
O=C(Nc1ccc(Oc2cccc(C(F)(F)F)c2)nc1)c1cccs1	-1	40	3	20	6	-13
COc1ccc(/C=C2\SC(=S)N(CCC(=O)Nc3ccccc3C(=O)O)C2=O)cc1	-24	.	71*	6	2	2
Cc1cc(C(=O)NNC(=O)c2cccs2)c(C)o1	-29	.	-20	-2	-15	-5
CC(C)=CCN1CCN(Cc2ccc(Sc3nncn3C)o2)CC1CCO (stereo unspecified)	-4	25	11	-11	17	-20
CCOC(=O)C1=C(CCl)NC(=O)NC1c1ccc2c(c1)OCO2 (stereo unspecified)	41	.	25	69*	18	-6
CCOC(=O)c1c(C2COc3ccccc3O2)csc1N (stereo unspecified)	11	84*	-28	5	6	-5
CCCCCCCCCC(=O)N/N=C/c1ccc(C)s1	-16	95*	-53	5	12	-3
CC(=O)Nc1cccc(-c2ccnc3c2CC(C(=O)NCc2ccc(N(C)C)cc2)O3)c1 (stereo unspecified)	21	.	-1	.	-14	-1
O=C(OCc1ccccc1)N1CCC2CC1c1cc(-c3cc4ccccc4o3)ccc12 (stereo unspecified)	21	.	-6	.	8	-12
CCC(C)Sc1ccc(-c2nc3ccc(C)cn3c2NCc2ccccc2)cc1OC (stereo unspecified)	88*	.	-200	-11	30	-26
Cc1ccc(NC(=O)CCOc2ccccc2C)cc1F	-126	71*	-221	-53	-9	-8
CC[N+]1(C)CCC(O)(c2ccc(OC)cc2)C(C(=O)c2ccc(OC)cc2)C1 (stereo unspecified)	103*	.	14	-3	50*	-20
S=c1[nH]nc(C2CCCCC2)n1/N=C/c1ccc(Br)s1	5	95*	17	8	-8	-8
COC(=O)c1ccccc1NC(=O)c1cc(-c2cccs2)on1	17	75*	-25	21	10	-24
COc1ccc(-c2cc(C(F)(F)F)nc(NCc3ccco3)n2)cc1OC	11	75*	0	-15	38	-25
Cc1coc2c1C(=O)C(=O)c1c-2ccc2c1CCCC2(C)C	69*	16	-45	93*	70*	-16
O=C(Nc1cc(F)ccc1F)C1CCCN(c2ncnc3c2nc2n3CCCCC2)C1 (stereo unspecified)	52*	.	8	7	-24	-2
Cc1cccc(N2CCN(C(=O)CCc3nc4ccccc4c(=O)[nH]3)CC2)c1C	28	.	12	22	17	-23
Cc1cc(C)cc(NC(=O)CCc2nc3sc4c(c3c(=O)[nH]2)CCCC4)c1	84*	.	4	6	-2	-5
SMILES	Peg3 promoter	CHOP inh	HIF-2a block	MITF TRPM1 inh	CF NFkB block	KKLEB tox
O=C(c1cnn2c1NC(c1ccco1)CC2C(F)(F)F)N1CCN(c2cccc(Cl)c2)CC1 (stereo unspecified)	50*	66	29	18	9	-1
CC(O)(c1ccc(F)c(F)c1)c1nc(-c2ccc3ccccc3c2)cs1 (stereo unspecified)	-10	.	-33	.	-13	6
O=C1C=C(Nc2ccc(Cl)cc2)CC(c2ccc(Cl)cc2)C1 (stereo unspecified)	29	24	16	14	10	2
CCOc1cc(C=O)cc(Cl)c1OCC(N)=O	2	-6	13	-5	-4	5
CC1CCCC(C)N1C(=O)COC(=O)CNS(=O)(=O)c1ccc2ccccc2c1 (stereo unspecified)	15	.	6	.	10	-9
O=C1OC(c2ccc(F)cc2)=N/C1=C\c1ccc(Br)o1	9	73*	2	0	-3	1
C=CCn1c(Cc2nc3ccc(Cl)cc3[nH]2)n[nH]c1=S	0	82*	-25	6	-2	4
COC(=O)c1ccc(C(=O)NC(=S)Nc2ccc3nc(SC)sc3c2)cc1	37	72*	-35	26	-4	-5
Cc1cc(-n2c(SCc3ccccc3F)nc3n[nH]c(C)c3c2=N)ccc1Cl	21	63	-1	0	-6	-4
CC(Oc1cccc(Cl)c1)C(=O)Nc1nc(-c2ccccn2)cs1 (stereo unspecified)	29	.	13	64*	-22	9
COc1cc(/C=C/C(=O)OCC(=O)N2c3ccccc3NC(=O)C2(C)C)cc(OC)c1OC	65*	.	-13	-8	15	-19
COC(=O)C1=C(C)N(Cc2ccco2)C(=O)/C1=C\c1ccc(N(C)C)cc1	0	-12	-2	-9	-34	-19
CCCCN(CCCC)C(=S)N/N=C/c1c(C)[nH]n(-c2ccccc2)c1=O	72*	49	1	43	-15	-7
C[C@@]12C(=O)Nc3cc(F)ccc3C(=O)N1[C@H]1c3cc(Br)ccc3OC[C@@H]1[C@@H]2c1ccccc1	54*	.	-8	10	13	-13
Cn1c(N)c(C(=O)COC(=O)c2cc(S(=O)(=O)N3CCOCC3)ccc2F)c(=O)n(C)c1=O	89*	.	-15	82*	-8	-10
CCS(=O)(=O)C1=NN2C(=N)/C(=C\c3ccc(SCc4ccco4)o3)C(=O)N=C2S1	-4	2	-25	-16	-3	2
COc1ccc(-c2sc3ccccc3c2-c2ccc(OCCN(C)C)cc2)cc1	101*	.	22	76*	44	-47
Cc1cc(C(=O)CSc2nnc3c(Cl)cc(Cl)cn23)c(C)n1C	10	-21	7	8	7	3
O=C(COc1ccc([N+](=O)[O-])cc1Cl)N1CCc2ccccc21	-187	.	-270	-115	5	-20
S=C(Nc1ccc(Cl)cc1Cl)Nc1ccccc1Oc1ccccc1	9	78*	-5	-9	-15	8
Cc1c(CN(C)C)c2c(n1Cc1ccccc1)C(=O)c1ccc(Br)cc1-2	67*	69	-6	9	7	-25
Cc1cc(OCC(=O)Nc2ccccc2N2CCCCC2)ccc1C(C)C	25	.	13	12	21	-7
Cn1ccc2c(-c3cccnc3)cc3c(c21)C1CCC3O1 (stereo unspecified)	4	.	10	.	-3	-2
